Screening data (PubChem BioAssay)
The list is not random: actives were taken first. Their share in the collection is about 2.8%.
Pol kappa inh-1 – qHTS for Inhibitors of Polymerase Kappa; DNA polymerase kappa (Homo sapiens), Q9UBT6; purified Pol kappa, fluorescent DNA synthesis assay, 10 min; Potency, µM (titrated, usually from 107 µM), for inactives: top-dose activity, negative = inhibition, usual class: inhibitors; 400,000 tested, 0.53% active; further: potency means the concentration at half of the fitted maximal effect; on the % scale 0 is the no-effect control and ±100 the full control effect
Target sequence (Q9UBT6 whole entry, looked up): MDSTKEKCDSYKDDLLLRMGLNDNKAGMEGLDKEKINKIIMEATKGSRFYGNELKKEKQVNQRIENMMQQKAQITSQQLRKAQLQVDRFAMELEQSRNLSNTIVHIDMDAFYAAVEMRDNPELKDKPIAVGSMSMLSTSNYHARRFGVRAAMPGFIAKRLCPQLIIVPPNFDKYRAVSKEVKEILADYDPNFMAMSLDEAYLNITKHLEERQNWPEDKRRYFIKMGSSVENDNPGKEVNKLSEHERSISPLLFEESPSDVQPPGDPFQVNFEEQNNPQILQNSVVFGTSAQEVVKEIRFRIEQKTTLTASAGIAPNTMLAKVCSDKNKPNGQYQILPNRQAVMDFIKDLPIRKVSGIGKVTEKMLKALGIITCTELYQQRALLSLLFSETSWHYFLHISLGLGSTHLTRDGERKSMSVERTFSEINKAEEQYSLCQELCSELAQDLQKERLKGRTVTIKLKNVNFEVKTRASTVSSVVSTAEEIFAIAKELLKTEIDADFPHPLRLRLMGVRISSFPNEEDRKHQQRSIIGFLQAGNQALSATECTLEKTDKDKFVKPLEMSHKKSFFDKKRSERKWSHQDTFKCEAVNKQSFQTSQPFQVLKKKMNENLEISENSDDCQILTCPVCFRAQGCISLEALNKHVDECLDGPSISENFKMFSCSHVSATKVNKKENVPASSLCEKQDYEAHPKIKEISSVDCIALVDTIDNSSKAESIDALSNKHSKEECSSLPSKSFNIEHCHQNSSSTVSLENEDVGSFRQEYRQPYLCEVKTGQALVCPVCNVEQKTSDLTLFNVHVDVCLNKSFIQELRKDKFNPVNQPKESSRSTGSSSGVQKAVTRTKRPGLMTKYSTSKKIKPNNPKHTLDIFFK
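Enzyme at 10 nM met test compounds for 15 min at room temperature. Substrate addition (50 nM final) began the reaction, which was monitored by fluorescence at 0 and 10 min.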
WRN helicase inh – qHTS for Inhibitors of WRN Helicase; Bifunctional 3'-5' exonuclease/ATP-dependent helicase WRN (Homo sapiens), Q14191; WRN helicase unwinding, fluorescent forked duplex, kinetic; Potency, µM (top dose mostly 114 µM), for the others: at the top dose activity change, negative = inhibition, actives largely listed as inhibitors; 360,000 tested, 0.46% active; AID 651768, 2012; further: potency means the concentration at half of the fitted maximal effect; on the % scale 0 is the no-effect control and ±100 the full control effect; nearly all actives have a fitted effect of over 55% in size
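Screening of the MLSMR collection measured strand separation of a quenched forked DNA duplex (100 nM) by 20 nM WRN with 2 mM ATP, all final. Compounds were preincubated with enzyme 15 min at room temperature.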
Pol eta inh-1 – qHTS for Inhibitors of Polymerase Eta | DNA polymerase eta (Homo sapiens), Q9Y253 | recombinant Pol eta, fluorescent DNA replication assay | Potency, µM (highest dose often 114 µM), for the others: at the top dose activity change, negative = inhibition, actives largely listed as inhibitors | 390,000 tested, 1.2% active; further: potency means the concentration at half of the fitted maximal effect; on the % scale 0 is the no-effect control and ±100 the full control effect
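Pol eta at 10 nM preincubated with compounds 15 min at room temperature; reaction started with fluorescent substrate (50 nM final) and read kinetically at 0 and 10 min.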
PI5P4K alpha inh – qHTS for Inhibitors of phosphatidylinositol 5-phosphate 4-kinase (PI5P4K); 330,000 tested, 1.2% active; max response, %; Phosphatidylinositol 5-phosphate 4-kinase type-2 alpha (Homo sapiens), P48426; AID 652105, 2013; PI5P4Kalpha enzyme, ADP-Glo luminescence, 60 min; hits give low values; active means max response of -50% or lower; inconclusive means between -30% and -50%; inactive means -30% or higher; further: value at the top dose of about 77 µM; on the % scale 0 is the no-effect control and ±100 the full control effect
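Enzyme plus substrate dispensed, test compounds pinned in, then ATP (5 microM final) added. After 60 min at RT, ADP-Glo reagent 1 for 45 min and reagent 2 for 30 min preceded luminescence imaging.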
Pol beta inh – qHTS Assay for Inhibitors of DNA Polymerase Beta. Pol beta primer extension/strand displacement, fluorescence kinetic. Potency, µM (titrated, usually from 114 µM), for inactives: at the highest dose activity change, negative = inhibition, hits mostly inhibitors. 340,000 tested, 1.3% active; further: potency means the concentration at half of the fitted maximal effect; on the % scale 0 is the no-effect control and ±100 the full control effect
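Enzyme-only controls used 10 nM Pol beta; buffer lacking enzyme served as negative control. Compound preincubated 15 min, then 50 nM substrate added; 0 and 10 min reads at room temperature.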
POLI inh – qHTS for Inhibitors of Polymerase Iota. DNA polymerase iota (Homo sapiens), Q9UNA4. Pol iota fluorescent replication assay, 10 min. Potency, µM (titrated, usually from 115 µM), without a hit: at the highest dose activity, negative = inhibition, actives largely listed as inhibitors. 390,000 tested, 1% active. AID 588590, 2011; further: potency means the concentration at half of the fitted maximal effect
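Fluorescent replication assay read twice, at 0 min and 10 min after adding 50 nM (final) substrate. Enzyme (10 nM) and compounds were first incubated 15 min at room temperature; enzyme-free buffer wells were negative controls.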
Pol iota confirm – qHTS for Inhibitors of Polymerase Iota: Confirmatory Assay for Cherry-picked Compounds; Pol iota primer extension, TAMRA/BHQ fluorescence; 1,500 tested, 77% active; shares compounds with Pol kappa inh-1; Potency, µM, usual class: inhibitors; AID 720496, 2013; further: potency means the concentration at half of the fitted maximal effect
Pol kappa inh-2 – qHTS for Inhibitors of Polymerase Kappa: Confirmatory Assay for Cherry-picked Compounds | shares compounds with Pol eta inh-1 | purified Pol-kappa, fluorescent strand-displacement substrate | Potency, µM, most hits filed as inhibitors | 920 tested, 76% active; further: potency means the concentration at half of the fitted maximal effect
Pol eta inh-2 – qHTS for Inhibitors of Polymerase Eta: Confirmatory Assay for Cherry-picked Compounds; AID 720502, 2013; shares compounds with Pol eta inh-1; Pol eta primer extension, TAMRA/BHQ fluorescence, 10 min; Potency, µM, usual class: inhibitors; 2,600 tested, 64% active; further: potency means the concentration at half of the fitted maximal effect
Active calls of the source: *; ? = inconclusive; / = no result shown; [ ] = remark or other dose. Unless noted, the call rests on the fitted dose curve; in most records, active means well fitted curve in the direction sought with a large enough effect; inconclusive means small, poorly fitted or top-dose-only effect, or another doubt; inactive means no such curve, though single readings can be large; an effect the other way counts as inactive or inconclusive.

SMILES	Pol kappa inh-1	WRN helicase inh	Pol eta inh-1	PI5P4K alpha inh	Pol beta inh	POLI inh	Pol iota confirm	Pol eta inh-2	others
CCOc1ccc2nc(Cl)c(C3CC(c4ccc(OC)cc4)=NN3S(C)(=O)=O)cc2c1 (stereo not drawn)	?	/	?	/	26%	?	?	76*	Pol kappa inh-2=75*
CCOc1cc(/C=N/Nc2ncnc(Cl)c2N)ccc1O	-25%	-23%	-30%	-8	?	9%	/	/
OC(C[n+]1ccccc1Cl)c1ccccc1 (stereo not drawn)	-22%	/	/	/	/	38%	/	/
CC(=O)NCCc1nc2cc(NC(=O)c3cccs3)ccc2n1C	-14%	-2%	-24%	2	7%	174%	/	/
CCn1c(SCC(=O)N/N=C/C(C)=C/c2ccco2)nnc1-c1ccccc1	?	?	89µM*	/	?	?	60*	?
CCc1nnc(NS(=O)(=O)c2ccc(N/C=C\C(=O)c3ccc4ccccc4c3)cc2)s1	-27%	50µM*	50µM*	?	?	?	?	76*
COc1ccc(/C=C/C(=O)OCC(=O)NCc2ccco2)cc1OC	?	-9%[11.6 µM]	50µM*	-17	40µM*	22µM*	?	?
C=CCc1cccc2cc(C(=O)Nc3ccc(CC(=O)O)cc3)c(=O)oc12	?	-8%[11.6 µM]	35µM*	-28	22µM*	?	?	67*
CCOC(=O)C1=C(C)NC(=O)NC1c1ccc(-c2ccc(Cl)cc2)o1 (stereo not drawn)	-6%	-4%	-5%	-6	-13%	42%	/	/
CC(=O)c1ccc(NC(=O)CN2C(=O)CCc3cc(S(=O)(=O)N4CCC(C)CC4)ccc32)cc1	-10%[60.1 µM]	/	25µM*	/	35µM*	?	53*	38*	Pol kappa inh-2=?
N#C/C(=C\c1cc(O)c(O)c(O)c1)C(N)=O	-1%	-30%	4%	-76*	?	?	19*	67*
CC(C)(Sc1ccc(CCN(CCCCC2CCCCC2)C(=O)NC2CCCCC2)cc1)C(=O)O	?	-5%	89µM*	-21	?	36%	42*	19*	Pol kappa inh-2=19*
Cn1c(SCC(=O)N/N=C/C=C/c2ccco2)nc2ccccc21	79µM*	?	14µM*	?	22µM*	35µM*	67*	76*
COc1ccc(/C=C2/SC(=S)N(c3ccc(S(=O)(=O)Nc4nccs4)cc3)C2=O)cc1	50µM*	?	25µM*	-67*	-22%	22µM*	?	67*
c1coc(-c2ccnc(-n3cccc3)n2)c1	-4%	-4%[57.1 µM]	-9%	-5	25%	2%	/	/
COc1ccc(Cl)cc1NC(=O)CSc1ccc(-c2sc(C)nc2C)nn1	-1%[60.1 µM]	/	-6%	/	?	9%	/	/
CCN1CCN(C(=O)c2cc(-c3ccc(Cl)s3)nc3ccccc23)CC1	2%	2%	-25%	-4	17%	32%	/	/
CSc1ncc2c(n1)-c1ccccc1N(Cc1ccccc1C)S2(=O)=O	-6%	/	-23%	/	3%	-9%	/	/
O=C(N/N=C/c1ccc(Br)cc1)c1ccc(F)cc1	-5%	1%	-11%	5	-10%	-3%	/	/
C=CCN(Cc1cccc(OC)c1OC)C(=O)Oc1ccccc1	-9%	2%	-17%	0	/	21%	/	/
Cc1ccc(S(=O)(=O)Nc2csc(C)c2C(=O)O)cc1	-44%	-25%	18µM*	?	8.9µM*	?	67*	48*
COC(=O)C1=C(C)OC(N)=C(C#N)C1c1ccccc1F (stereo not drawn)	-5%	5%	-9%	/	1%	2%	/	/
O=C(O)CSc1nc2ccc(NC(=O)COc3ccc(Cl)cc3)cc2s1	?	/	11µM*	/	25µM*	79µM*	67*	30*
CCOc1ccc(NC(=O)C2CC(=O)NC(=Nc3ccc(Cl)c(Cl)c3)S2)cc1 (stereo not drawn)	-8%	/	5%	/	2%	-3%	/	/
CC1=NOC(=O)/C1=C\c1ccc(-c2ccccc2Br)o1	?	56µM*	20µM*	?	22µM*	?	75*	48*
SMILES	Pol kappa inh-1	WRN helicase inh	Pol eta inh-1	PI5P4K alpha inh	Pol beta inh	POLI inh	Pol iota confirm	Pol eta inh-2	others
Cc1ccc(C(=O)OCC(=O)NCc2ccco2)s1	79µM*	?	22µM*	-26	22µM*	28µM*	42*	67*
COc1cc2c(oc(=O)c3cc(C)cc(OC)c32)c2c(C3OC(C)C(O)C(C)(O)C3O)ccc(O)c12 (stereo not drawn)	40µM*	?	4µM*	-1	/	14µM*	30*	21*
O=C(O)CN1C(=O)/C(=C\c2cccc(OCc3ccc(F)cc3)c2)SC1=S	-4%	-23%	?	-1	?	?	/	/
CCN(CC)c1ccc(C2C(C(=O)Nc3ccccc3C)=C(C)Nc3ncnn32)cc1 (stereo not drawn)	-9%[60.1 µM]	/	-13%	/	2%	-14%	/	/
CC(C)OC(=O)CN1C(=O)S/C(=C/c2ccc(N3CCCCC3)o2)C1=O	-5%	-11%	-2%	/	-1%	?	/	/
Cc1cc(C)c(S(=O)(=O)/N=C2/C=C(Sc3ncn[nH]3)C(=O)c3ccccc32)cc1C	?	22µM*	13µM*	-80*	79µM*	1µM*	17*	24*
CC1=C(C(=O)O)N2C(=O)C(NC(=O)c3c(F)cccc3F)C2SC1 (stereo not drawn)	-13%	3%	-2%	-18	/	-6%	/	/
CCCCC1=CC2=CC(=O)C(C)(OC(=O)CC)C(=O)C2=CN1c1cccc(C#N)c1 (stereo not drawn)	-36%	-10%	2%	-2	/	?	/	/
O=C(OCC(=O)N1CCCCC1)c1cc2ccccc2cc1O	-10%	-4%	-14%	2	3%	8%	/	/
